# Measured values published in PubChem BioAssay (NCI).
# This is part of a sample that, as a whole, favours compounds with a hit. Of some 83,000 tested, about 20% had one in any assay.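 Values shown are percent growth following 48 h exposure of cells in 96-well plates to a single concentration of compound; below 10 was considered active.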 Values without a mark were called inactive. Activity calls are given as the source filed them.
# Legend:
# Test in all cases: NCI-60 one-dose screen, 48 h (100 = growth as untreated, 0 = no growth, -100 = all killed)
# Details in all cases: 10 µM unless noted
# SK-MEL-2 melanoma = tested on: SK-MEL-2 melanoma
# EKVX NSCLC = tested on: EKVX NSCLC
# SN12C renal = tested on: SN12C renal
# UO-31 renal = tested on: UO-31 renal
# TK-10 renal = tested on: TK-10 renal
# ACHN renal = tested on: ACHN renal
# A498 renal = tested on: A498 renal
# CCRF-CEM leukemia = tested on: CCRF-CEM leukemia
# MOLT-4 leukemia = tested on: MOLT-4 leukemia
SMILES,growth (SK-MEL-2 melanoma),growth (EKVX NSCLC),growth (SN12C renal),growth (UO-31 renal),growth (TK-10 renal),growth (ACHN renal),growth (A498 renal),growth (CCRF-CEM leukemia),growth (MOLT-4 leukemia)
Cc1cc(N2CCCC2)nc(N(CCNc2ccnc3cc(Cl)ccc23)Cc2ccco2)n1,77.1%,36.1%,28.8%,10.8%,63.8%,39.6%,26.9%,11%,-9.45% (active)
Cc1cc(N(CCNc2ccnc3cc(Cl)ccc23)Cc2ccco2)nc(Cl)n1,-7.16% (active),32.2%,-79.2% (active),-97% (active),-74.4% (active),-98.8% (active),20.8%,0.284% (active),-26.2% (active)
C=C1C(=O)O[C@H]2[C@H]1CC/C(COC(=O)N[C@H](Cc1c[nH]c3ccccc13)C(=O)OC)=C\CC[C@@]1(C)O[C@@H]21,70.4%,63.6%,41.7%,-4.81% (active),25.8%,-17.7% (active),83%,2.23% (active),4.53% (active)
COc1ccc2c(c1)c(-c1nc(-c3cn(C)c4ncccc34)cs1)cn2CCN,101%,56.5%,76.3%,66.6%,92.4%,69.4%,97.4%,69%,29.7%
COc1cc(/C=N/Nc2ncnc3c2c(C)nn3-c2ccc(F)cc2)ccc1O,89.9%,87.6%,85.1%,64.4%,88.7%,92.7%,103%,62%,61.7%
Cc1cccc(C)c1NC(=O)CSC(=S)N1CCN(CCOCCO)CC1,95%,95%,105%,89.7%,85.8%,106%,103%,107%,104%
Cc1ccc2oc(=O)cc(-c3sc(N4CCCCC4)nc3-c3ccccc3)c2c1,93.7%,90.4%,50.2%,58%,161%,84.3%,109%,104%,97.3%
CCCCC[C@H]1C/C=C2/C(=O)C=C[C@@H]2C/C=C\CCCC(=O)O[C@@H](CCCCC)C/C=C2/C(=O)C=C[C@@H]2C/C=C\CCCC(=O)O1,-60% (active),-68.3% (active),-65.7% (active),-97.1% (active),-83.4% (active),-93.4% (active),-84.8% (active),-3.81% (active),-15.8% (active)
COc1ccc2c(c1)c(-c1nc(-c3c[nH]c4ncccc34)cs1)cn2CCN,75.2%,50.1%,78.2%,48.5%,71.9%,41.3%,72.2%,55.8%,46.4%
COc1ccc2c(c1)c(-c1nc(-c3c[nH]c4ncccc34)cs1)cn2CCNC(=O)OC(C)(C)C,86.6%,55.6%,84.8%,49.3%,89.2%,67.9%,85.3%,48.2%,55.7%
Cc1cc(Cl)nc(N(CCCNc2ccnc3cc(Cl)ccc23)Cc2ccco2)n1,39.4%,24.1%,26.6%,10.9%,41.7%,28.4%,38.1%,20.6%,-1.04% (active)
CCCCC[C@H]1CC=C2C(=O)C(Cl)=C[C@@H]2CC=CCCCC(=O)O[C@@H](CCCCC)CC=C2C(=O)C(Cl)=C[C@@H]2CC=CCCCC(=O)O[C@@H](CCCCC)CC=C2C(=O)C(Cl)=C[C@@H]2CC=CCCCC(=O)O1,91.4% [8 µM],96.6% [8 µM],43.1% [8 µM],76.3% [8 µM],151% [8 µM],69.6% [8 µM],106% [8 µM],7.3% [8 µM] (active),10.4% [8 µM]
N#CC1=C(N)Oc2c(sc3c(F)cccc23)C1c1ccc(Cl)cc1 (stereo not given),-3.89% (active),51.4%,36.2%,41.7%,78.4%,42%,46.6%,15.1%,8.38% (active)
Clc1ccc2c(NCCNc3nc(-c4ccccc4)cc(-c4ccccc4)n3)ccnc2c1,-10.9% (active),18.6%,-74.4% (active),-94.3% (active),-8.38% (active),-97.2% (active),93%,-9.52% (active),-32.2% (active)
Cc1cc(N(CCCNc2ccnc3cc(Cl)ccc23)Cc2ccco2)nc(N2CCN(C)CC2)n1,70.7%,66.1%,50.5%,47.5%,117%,18.6%,72.2%,43.4%,37.6%
